# Compound activity (PubChem)
# ANO1 block – TMEM16A chloride channel inhibitors, primary screen, cell-based, HTS; Anoctamin-1 (Mus musculus), Q8BHY3; HEK293 TMEM16A/YFP iodide influx fluorescence, ionomycin; normalized B-score (activity score, 25-100; higher = stronger inhibition) at 10 µM; 310,000 tested, 1.2% active;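 active = ratio plate-corrected score three or more library SD toward inhibition, starting fluorescence score within five deviations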;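 also: score derived from kinetic fluorescence span divided by baseline fluorescence per well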
# TLR4 MyD88 comp – inhibitors of TLR4-MyD88 association in cells, primary screen, cell-based, HeLa CL3-4, BLA complementation, FRET ratio. HeLa CL3-4 TLR4/MyD88 BLA complementation. AID 861, 2007. Toll-like receptor 4 (Homo sapiens) + Myeloid differentiation primary response protein …. 200,000 tested, 0.18% active. inhibition, % at 8.4 µM; in the data active = inhibition above about 25%;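 also: 0% = vehicle and 100% = reference inhibitor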
# HTR2A ag – mouse Htr2a agonists via beta-arrestin recruitment, primary screen, cell-based, luminescence; 5-hydroxytryptamine receptor 2A (Mus musculus), P35363; 360,000 tested, 0.66% active; AID 624169, 2012; activation, % at 7.6 µM; CHO-K1 mHTR2A beta-arrestin complementation; percent of 30 µM serotonin response;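 active = activation above a run cutoff, the mean activation of all tested compounds plus 3 SD, cut at about 14% in these data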;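 also: 0% = plate median of compound wells and 100% = 30 µM serotonin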
# ANO1 activ – TMEM16A chloride channel activators or potentiators, primary screen, cell-based, HTS; B-score at 10 µM; HEK293 TMEM16A/YFP-H148Q/I152L, iodide quench fluorescence; active compounds read low; 340,000 tested, 0.3% active; Anoctamin-1 (Mus musculus), Q8BHY3; AID 623877, 2012;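 active = fluorescence-ratio B-score plate-corrected deviation score at least 3 library SD below zero, with starting fluorescence score within 5 deviations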;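 also: channel opened by trigger with iodide after compound preincubation; score built on the fluorescence ratio of max minus min over baseline; more negative score means more quench and so TMEM16A activation or potentiation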
# NOD2-RIPK2 inh – NOD2-RIPK2 binding disruptors in cells, primary screen, fluorescence, CHO cells, BLA complementation; CCF4 ratio; 360,000 tested, 0.38% active; Receptor-interacting serine/threonine-protein kinase 2 (Homo sapiens), O43353; inhibition, % at 4.98 µM; in the data active = inhibition above about 21%;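 also: 0% = vehicle only and 100% = reference blocker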
# Target sequence (O43353 whole entry, looked up): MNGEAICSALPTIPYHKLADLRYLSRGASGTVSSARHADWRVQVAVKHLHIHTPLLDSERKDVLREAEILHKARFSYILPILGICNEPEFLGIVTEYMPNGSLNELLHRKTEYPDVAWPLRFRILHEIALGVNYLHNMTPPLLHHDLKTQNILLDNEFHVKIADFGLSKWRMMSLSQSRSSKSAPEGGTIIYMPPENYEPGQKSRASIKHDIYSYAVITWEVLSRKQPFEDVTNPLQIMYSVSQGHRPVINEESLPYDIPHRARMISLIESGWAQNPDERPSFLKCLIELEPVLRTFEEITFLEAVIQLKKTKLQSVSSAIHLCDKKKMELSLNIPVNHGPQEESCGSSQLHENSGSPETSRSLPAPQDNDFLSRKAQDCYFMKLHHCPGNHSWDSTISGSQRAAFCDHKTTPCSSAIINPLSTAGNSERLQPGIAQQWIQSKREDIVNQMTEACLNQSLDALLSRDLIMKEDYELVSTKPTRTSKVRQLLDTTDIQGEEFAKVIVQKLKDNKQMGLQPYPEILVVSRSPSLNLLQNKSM
# TLR9-MyD88 block – inhibitors of TLR9-MyD88 association in cells, primary screen, cell-based, CHO, BLA complementation, fluorescence | Toll-like receptor 9 (Homo sapiens) + Myeloid differentiation primary response protein … | CCF4 FRET ratio | inhibition, % at 4.98 µM | 340,000 tested, 0.21% active | AID 504734, 2011;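 active = inhibition above the mean over all tested compounds plus 3 SD, cut at about 21% in these data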;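 also: 0% = DMSO only wells and 100% = clavulanate BLA inhibitor control wells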
# Active calls of the source: *; i = inactive; x = not tested or not shown. A selection: hits, their analogues and other compounds. The true share with any hit is near 2.4%.
SMILES,ANO1 block,TLR4 MyD88 comp,HTR2A ag,ANO1 activ,NOD2-RIPK2 inh,TLR9-MyD88 block
CCCNC(=O)OC[C@H]1O[C@H](CCO/N=C/C[C@@H]2C=C[C@H](OC(C)=O)[C@@H](COC(C)=O)O2)C=C[C@@H]1Oc1ccc(OC)cc1,25*,0.5,x,x,x,x
CCN(C[C@H]1N[C@@](CC)(C(=O)OC)[C@H]2C(=O)N(Cc3ccccc3)C(=O)[C@@H]12)S(=O)(=O)c1ccc(C)cc1,x,x,-4.0,x,-6.0,-11.8
O=C(NCc1ccc(Cl)nc1)c1ccc2sc([C@@H]3O[C@H](CO)[C@H](O)[C@H](O)[C@H]3O)nc2c1,x,x,-6.4,x,-1.6,x
CCc1cccc(CC)c1N1C(=O)COCC1=O,x,x,4.8,x,-1.6,-7.1
CC(Oc1ccc(Cl)cc1Cl)C(=O)Nc1ccc(S(=O)(=O)Nc2cnc3ccccc3n2)cc1 (configuration not stated),100*,12.2,x,x,x,x
O=C1C2CC=CCC2C(=O)N1c1ccc(NCCc2ccc(O)cc2)c([N+](=O)[O-])c1 (configuration not stated),25*,-13.8,-5.6,i,7.9,-1.0
CCOc1cc(/C=C2/SC(=S)N(CC(=O)O)C2=O)ccc1OC(=O)c1cccs1,i,x,-4.3,i,-7.8,-1.7
Cc1ccc(NC(=S)NNc2ncc(C(F)(F)F)cc2Cl)cc1,i,-15.6,-12.4,i,-5.2,-6.6
COc1cccc(C2c3c(oc4ccccc4c3=O)C(=O)N2Cc2ccco2)c1 (configuration not stated),i,x,0.9,i,1.6,12.2
Cc1ccc2nc(N(CCCN(C)C)C(=O)c3ccc(S(=O)(=O)N4CCc5ccccc5C4)cc3)sc2c1,i,x,-7.1,-5.3*,7.7,-0.2
Cc1cc(OCC(=O)OCC(=O)NC2CCCC2)ccc1Cl,x,x,-8.7,i,0.5,-4.7
CC(C)C(C)(C#N)NC(=O)CSc1nnc(-c2ccncc2)n1Cc1ccccc1 (configuration not stated),25*,13.7,4.2,i,4.4,2.9
O/N=C/c1ccc(OCc2ccccc2F)c(Cl)c1,i,2.4,7.5,i,-4.5,-3.0
COc1ccc(Cl)c2sc(N3CCN(C(=O)C4=COCCO4)CC3)nc12,i,x,0.6,i,3.3,-11.2
COc1ccc(NC(=O)CN(C)CC(=O)Nc2cccc(S(=O)(=O)N(C)c3ccccc3)c2)cc1,i,11.0,0.2,i,6.8,-4.8
CCOC(=O)COc1ccccc1/C=N/O,i,-7.3,5.9,i,-2.0,4.8
O=[N+]([O-])c1ccc(Oc2ccc(S(=O)(=O)N3CCCCC3)cc2)cc1,25*,8.6,-1.4,i,-0.8,-11.3
CCN(CC)c1ccc2c(Cl)cc(=O)oc2c1,i,7.9,x,x,x,x
CCSc1nnc(NC(=O)c2cccc(S(=O)(=O)N(C)c3ccc(C)cc3)c2)s1,25*,5.2,-3.4,i,-4.3,0.4
COc1cccc(C(=O)Nc2ccc(C(=O)O)cc2)c1,i,8.0,-4.2,i,-10.6,8.3
O=C1CCCN1c1cc(Cl)ccc1Cl,i,4.2,1.9,i,3.8,-2.1
O=C(NNC(=S)NC(=O)C12CC3CC(CC(C3)C1)C2)c1ccncc1,25*,-4.9,-14.5,i,4.7,-2.3
CS(=O)(=O)Nc1ccccc1C(=O)Nc1cccc(Cl)c1,25*,-11.6,-2.6,i,-2.8,1.3
CCc1ccc(CN(C)C(=O)c2cc(COc3c(F)cccc3F)on2)cc1,i,3.8,-0.9,-26.5*,-7.1,-2.3
N#CC1=C(N)NC(SCc2ccc(Cl)cc2)=C(C#N)C12CCCCC2,100*,1.6,0.1,i,5.0,-0.6
SMILES,ANO1 block,TLR4 MyD88 comp,HTR2A ag,ANO1 activ,NOD2-RIPK2 inh,TLR9-MyD88 block
CSc1ncnc2c1ncn2CCCN1CCN(C(=O)C2CC2)CC1,x,x,1.9,x,-10.1,9.7
Cc1ccc(S(=O)(=O)NC(=O)c2ccc(-c3ccc(-c4ccccc4)cc3)o2)c(C)c1,100*,-1.9,x,x,x,x
NC(=S)N/N=C1\CC(n2nnn(-c3cccc(Cl)c3)c2=S)C2COC1O2 (configuration not stated),i,-7.6,-3.1,-5.65*,1.4,-2.1
O=C(NC1CC2CCCC(C1)N2C(=O)Nc1ccc(Cl)c(C(F)(F)F)c1)C1CC1 (configuration not stated),i,0.9,-6.5,i,-2.6,-4.1
O=C(Nc1cccc(C(F)(F)F)c1)N1CCC(c2nc(-c3ccc(F)cc3)no2)CC1,25*,10.3,-3.2,i,3.1,11.2
c1ccc(-c2nc(-c3ccncc3)no2)cc1,i,-6.0,1.1,i,6.3,2.1
Cc1cc(NC(=O)CSc2nnc(-c3ccncc3)n2C)n(-c2ccccc2)n1,i,x,-0.5,-4.91*,2.6,-12.0
CCc1ccc(OCCOCC(O)CN2CCN(Cc3ccc(Cl)cc3)CC2)cc1 (configuration not stated),100*,6.4,-8.5,i,-0.3,-7.5
O=C1CC2C(CC(OC(=O)c3ccc(-c4ccccc4)cc3)C2CO)O1 (configuration not stated),i,-23.4,-0.2,i,-0.2,-8.5
O=C(NC1CCCCC1)c1sc(=S)n2c1[nH]c(=O)c1ccccc12,100*,1.4,9.6,i,-12.5,-7.4
CCOC(=O)CSC1=C(C#N)C(=O)NC(c2ccc(OC)c(OC)c2)S1 (configuration not stated),25*,-5.7,2.0,i,-6.7,2.6
O=C(O)c1ccc(NC2=C(Cl)C(=O)c3ccccc3C2=O)cc1,100*,x,4.9,i,-9.1,3.7
O=C(Nc1ccccc1)c1ccccc1OS(=O)(=O)c1ccccc1,i,x,-2.3,i,-4.7,-3.6
COc1ccc(CNC(=O)CCOc2ccc(C(C)(C)C)cc2)cc1,i,-2.5,-3.3,i,10.9,0.1
O=C(NCC1CCCO1)C1CCCN(Cc2cnn(-c3ccccc3)c2-n2cccc2)C1 (configuration not stated),i,-2.0,-2.1,-24.5*,-4.3,-0.2
Cc1ccc(-n2cccc2/C=C2/C(=N)N3C(=NC2=O)SN=C3S(C)(=O)=O)cc1Cl,i,-0.1,4.5,i,-6.2,7.1
Nc1ccccc1Sc1nc2ccccc2[nH]1,i,7.3,-2.4,i,-6.8,6.3
S=C(NCCSCc1ccc(Cl)c(Cl)c1)Nc1ccccc1,100*,-3.6,-2.4,i,-0.8,1.8
